Data reported in ChEMBL document CHEMBL4513216, “Probing the Open Global Health Chemical Diversity Library for Multistage-Active Starting Points for Next-Generation Antimalarials” (ACS Infect Dis, 2020).
About 8,600 (12%) of roughly 69,000 compounds showed an effect of 50% or more. This is one part of a sample in which strong results are shown more often than they occur.

The compounds below were run on Plasmodium berghei (assay: Screen against P. berghei liver stage (PbLuc), transformed with Luciferase, at 10uM). Conditions: tested at 10 uM.
Format: functional, HepG2

Row | Structure (SMILES) | INHIBITION
1 | Cc1cc(C(=O)NCc2ccccn2)no1 | -1.88%
2 | CN1CCC2(CC1)CN(C(=O)c1cccnc1)Cc1ccccc12 | 33.4%
3 | CC(C)C(=O)N1CCC(n2nc(-c3ccco3)ccc2=O)CC1 | 61.7%
4 | COc1ccc(C(=O)Nc2c(C)nc3cccc(C)n3c2=O)cc1 | 31.7%
5 | COc1c(C)cnc(CN(C)C2CCOC3(CCOCC3)C2)c1C (centres undefined) | 43.6%
6 | CCN(CC)c1ncnc2c1CCN(c1ccc(C)nn1)CC2 | 52.1%
7 | COc1cccc(CNCc2nc3ccccc3c(=O)[nH]2)c1 | 16.5%
8 | CN(Cc1ccc2nsnc2c1)C(=O)Cn1ncc(N(C)C)cc1=O | 5.46%
9 | O=C(CCCn1cncn1)NC1CCc2nccn2C1 (centres undefined) | 62.1%
10 | Cc1ncc(C(=O)N2CCOC(C(=O)N3CCCCC3)C2)c(C)n1 (centres undefined) | -5.6%
11 | Cc1ccc(S(=O)(=O)NC(=O)CCc2cscn2)cc1Cl | 3.46%
12 | Cc1ccc(C2CCCN2S(=O)(=O)N(C)CCc2ccccn2)o1 (centres undefined) | -17.35%
13 | COc1ncccc1N(C)C(=O)Cn1cc(-c2ccccc2)nn1 | 4.34%
14 | CCN1CC2(CCN(C(=O)c3nc4cc(C)ccn4c3F)CC2)CC1=O | 7.65%
15 | c1cnc(N2CCN3C[C@H](Oc4cncnc4)C[C@H]3C2)nc1 | 34.5%
16 | Cc1ccccc1C1(C(=O)NCCN2CCCC(C)C2)CCOCC1 (centres undefined) | 49.8%
17 | COc1ccccc1NC(=O)NC1(c2noc(CN(C)C)n2)CCCC1 | 48.1%
18 | COCC(=O)N1CCC2(CC1)CN(c1cncnc1)C(=O)CO2 | 24.1%
19 | O=C1NCC[C@]12CN(Cc1nccs1)C[C@H]2c1ccccc1 | 45.8%
20 | C[C@@H]1CC[C@@H](C)N1C(=O)c1cc(COc2ccccc2)[nH]n1 | 36.7%
21 | O=C1CCCCN1CCc1nc(C2(c3ccc(F)cc3)CCOC2)no1 (centres undefined) | -15.5%
22 | Cc1nc(CN(C)C2CCN(CCn3cc(C#N)cn3)C2)no1 (centres undefined) | 53.9%
23 | Cc1noc(C)c1CN1CCC2(CC1)C(c1ccccc1)CC(=O)N2C (centres undefined) | 42.1%
24 | N#Cc1ccccc1CN1CCc2sccc2C1 | 60.4%
25 | COCC(=O)N1CCCC1c1cccc(Cc2ccccc2F)n1 (centres undefined) | 24.4%
26 | COC(=O)Cn1c(=O)[nH]c2cn(-c3ccc(F)cc3)c(=O)n21 | 31%
27 | CN1CCC(C)(CN(C)Cc2ccc(CCC(C)(C)O)cc2)C1 (centres undefined) | 32.4%

Row | Structure (SMILES) | INHIBITION
28 | Cc1nn(C)c2nc(NCCN3CCCC(C(N)=O)C3)sc12 (centres undefined) | 20%
29 | Cc1cc(C)n(CC(=O)N2Cc3cnc(C(C)(C)C)nc3C2)n1 | 51.3%
30 | COc1ccc2c(c1)CC(NCc1cccc(OCC(N)=O)c1)CC2 (centres undefined) | 43.4%
31 | COC(=O)C(C)(C)NC(=O)C1CC(=O)N(C)C1 (centres undefined) | 35.1%
32 | CN(Cc1cccc(F)c1)C(=O)CN1CCCC1CCc1ccccc1 (centres undefined) | 5.14%
33 | CC(C)CN1C[C@@H]2C[C@H](C(=O)Nc3cccnc3)[C@H](C1)O2 | 2.27%
34 | Cn1ccnc1CNC(=O)Nc1ccc(OC2CCC2)c(F)c1 | 18%
35 | CNCC(=O)N1CCCC1c1n[nH]cc1-c1ccccc1F (centres undefined) | -16%
36 | O=C1O[C@@H]2CN(Cc3ccncc3)C[C@@H]2N1CCCN1CCOCC1 | -43.5%
37 | CN(C[C@@H]1CCC[C@@H]2CN(c3ncccn3)C[C@@H]21)C1CC1 | 38.3%
38 | CC1=N[C@@]2(CC[C@@H]3CN(Cc4ccccc4)C[C@@H]32)C(=O)N1CC1CC1 | -13.4%
39 | O=C(NCc1ccccn1)[C@@]12CCO[C@@H]1CCN(c1ncccn1)C2 | 41.2%
40 | NS(=O)(=O)c1ccc(NCc2ccccc2F)cc1C(F)(F)F | 82.3%
41 | NC(=O)NC(=O)C(c1ccccc1)N1CCN(Cc2ccsc2)CC1 (centres undefined) | 4.52%
42 | CN(C)C(=O)c1cncnc1-c1ccc(CNC(=O)C2CCCO2)cc1 (centres undefined) | 4.615%
43 | CN(C)C(=O)CN1CCC2(CCCN(Cc3ccoc3)C2)C1=O (centres undefined) | 53.9%
44 | Cc1c[nH]c(CN2CCC3(CCCN(Cc4ccc(F)c(F)c4)C3)C2)n1 (centres undefined) | 42.2%
45 | Cc1nn(C)cc1S(=O)(=O)NCC(c1ccccc1)N1CCCCCC1 (centres undefined) | 36.7%
46 | CCCc1noc(CN2CCOCC2C)n1 (centres undefined) | 65.6%
47 | COc1cc(NCc2c(C)noc2C)c(OC)cc1Cl | 28.7%
48 | CC(C)=CCN1CC2(CCN(C(=O)CCn3ccnc3C)CC2)CC1=O | 27.7%
49 | O=C(NCC1CC1)[C@H]1CN(Cc2nccs2)C[C@H]2OCC[C@@H]12 | 17.7%
50 | c1cc(C2CCN(Cc3nc(-c4ccsc4)no3)CC2)[nH]n1 | 8.12%
51 | CN(C)[C@@H]1CN(C(=O)Cc2cccs2)[C@@H]2CCCO[C@H]12 | 24.6%
52 | CNC(=O)[C@@H]1C[C@@H](NC(=O)Cc2nonc2C)CN1Cc1sccc1C | 51.5%
53 | CCCNC(=O)c1cc2c(s1)CCN2c1ncccn1 | 4.98%
54 | Cn1cc(CN2CCC3(CC2)CCN(Cc2ccccn2)CC3)cn1 | 41.2%
